Each structure is given as a SMILES string. A number with no mark means an inactive call. For some of these results: Potency and affinity values are given separately. Activity calls are given as the source filed them.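 The calls were made as follows, unless noted: active = thallium flux through the channel raised or lowered by more than 3 SD from vehicle-only wells, actives on both sides; inactive = the rest.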

Test [1] can be described thus: antimalarial activity against Dd2 strain (AID 2302;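 active = growth inhibition above 50% at the single 2 µM test dose, taken to imply half-maximal potency below 2 µM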;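 also: 0% = DMSO untreated growth and 100% = chloroquine plus artemisinin killed control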). The conditions noted are these: P. falciparum Dd2 in RBCs, LDH growth readout, 72 h; at 2 µM; hits give high values.
The nature of test [2]: human hepatoma cell viability loss – ATP luminescence, cytotoxicity control for P. falciparum antimalarial project, primary screen (AID 2303;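 active = inhibition above 50%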;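 also: 0% = DMSO wells and 100% = digitonin-killed cells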). The conditions noted are these: HepG2 viability, 24-48 h, at 10 µM, hits give high values.
Test [3] has as its target L-lactate dehydrogenase (Plasmodium falciparum (isolate CDC / Honduras)) (UniProt Q27743). Put plainly: PfLDH activity inhibition – cell lysate, 3D7 strain, counter-screen for P. falciparum growth inhibition project (AID 2304; call rule not given here;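 also: 0% = vehicle and 100% = reference inhibitor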). The settings on record: P. falciparum 3D7 crude extract, LDH APAD/NBT absorbance; at 2 µM; hits give high values. A general note: The purpose of a counterscreen is to sort out artefacts and off-target activity.

Test [4] in a line: inhibition of 3D7 malaria parasite growth – strain 3D7 (AID 2306; call rule not given here;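 also: 0% = DMSO wells and 100% = chloroquine plus artemisinin control wells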). The conditions noted are these: P. falciparum 3D7 erythrocytic growth, LDH absorbance, 72 h; at 2 µM; hits give high values.
For test [5], the target named is Protein kinase 7 (PK7), Plasmodium falciparum 3D7 (PF3D7_0213400) (UniProt Q7YTF7). Put plainly: inhibition of Plasmodium PK7 catalytic activity – biochemical, TCAMS antimalarial set, Kinase-Glo luminescence (AID 1159587; call rule not given here). The conditions noted are these: recombinant PfPK7, Kinase-Glo ATP depletion luminescence. (In general: Kinase-Glo measures the ATP left after a reaction by luminescence.)

Test [6] addresses Calcium-dependent protein kinase 4 (Plasmodium falciparum (isolate 3D7)) (UniProt Q8IBS5). Nature of the test: PfCDPK4 kinase inhibitors, biochemical, TCAMS library (AID 1159588; cut-off not given, nearly all actives have IC50 up to about 0.91 µM). The settings on record: recombinant PfCDPK4, Kinase-Glo ATP depletion luminescence.
Test [7] has as its target Plasmodium falciparum protein kinase 6 (PK6, PF3D7_1337100) (UniProt Q8IDW1). Put plainly: PfPK6 kinase inhibitors, biochemical, TCAMS library (AID 1159586; call rule not given here). The settings on record: recombinant PfPK6, Kinase-Glo ATP depletion luminescence.
A further test relates to F380Y. Put plainly: BK channel mutant inhibitors and activators – cell-based, U2OS BacMam, thallium flux, beta subunits, selectivity assay, profiling panel (AID 1259406).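 Also: initial slope of Thallos dye fluorescence rise after thallium is added; log ratio against the mean of 0.3% DMSO vehicle wells on the same plate.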 The conditions noted are these: U2OS BacMam BK variants, at 30 µM.
A further test relates to F380Y/beta1. The test is described as above. The conditions noted are these: U2OS BacMam BK variants, at 30 µM.
The next test concerns F380Y/beta2Delta. The test is described as above. The conditions noted are these: U2OS BacMam BK variants, at 30 µM.
Another test relates to F380Y/beta4. The description is as above. The settings on record: U2OS BacMam BK variants, at 30 µM.
Test [8] has as its target Calcium-activated potassium channel subunit alpha-1 (Homo sapiens) + Leucine-rich repeat-containing protein 26 (Homo sapiens) (UniProt Q12791+Q2I0M4). Described as above. The conditions noted are these: U2OS BacMam BK variants, F380Y/Slo1WT/gamma1, at 30 µM.
Another test concerns R275C. The description is as above. The conditions noted are these: U2OS BacMam BK variants, at 30 µM.
Another test has as its system R275C/beta1. Described as above. The settings on record: U2OS BacMam BK variants, at 30 µM.
For a further test, the system named is R275C/beta2Delta. Described as above. The conditions noted are these: U2OS BacMam BK variants, at 30 µM.
For a further test, the system named is R275C/beta4. The description is as above. The conditions noted are these: U2OS BacMam BK variants, at 30 µM.
The next test concerns R275C/Slo1WT/beta2. The test is described as above. The conditions noted are these: U2OS BacMam BK variants, at 30 µM.

Sequence of Calcium-dependent protein kinase 4 (Plasmodium falciparum (isolate 3D7)) (Q8IBS5 whole entry, looked up): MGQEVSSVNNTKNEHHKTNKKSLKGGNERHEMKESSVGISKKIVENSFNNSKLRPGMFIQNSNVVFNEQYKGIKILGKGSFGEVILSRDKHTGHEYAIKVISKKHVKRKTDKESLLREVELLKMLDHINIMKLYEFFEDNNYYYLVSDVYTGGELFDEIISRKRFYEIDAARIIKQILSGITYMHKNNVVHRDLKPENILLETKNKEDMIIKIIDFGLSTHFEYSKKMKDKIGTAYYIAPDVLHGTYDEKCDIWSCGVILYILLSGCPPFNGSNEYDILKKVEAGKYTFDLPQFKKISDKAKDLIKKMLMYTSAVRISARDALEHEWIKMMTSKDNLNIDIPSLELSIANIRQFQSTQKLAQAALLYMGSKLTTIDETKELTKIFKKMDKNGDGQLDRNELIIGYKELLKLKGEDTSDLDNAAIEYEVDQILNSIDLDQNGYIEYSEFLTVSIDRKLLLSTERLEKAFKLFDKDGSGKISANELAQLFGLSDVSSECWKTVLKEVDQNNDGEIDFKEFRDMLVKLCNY
Sequence of Calcium-activated potassium channel subunit alpha-1 (Homo sapiens) + Leucine-rich repeat-containing protein 26 (Homo sapiens) (Q2I0M4 whole entry, looked up, one chain of several): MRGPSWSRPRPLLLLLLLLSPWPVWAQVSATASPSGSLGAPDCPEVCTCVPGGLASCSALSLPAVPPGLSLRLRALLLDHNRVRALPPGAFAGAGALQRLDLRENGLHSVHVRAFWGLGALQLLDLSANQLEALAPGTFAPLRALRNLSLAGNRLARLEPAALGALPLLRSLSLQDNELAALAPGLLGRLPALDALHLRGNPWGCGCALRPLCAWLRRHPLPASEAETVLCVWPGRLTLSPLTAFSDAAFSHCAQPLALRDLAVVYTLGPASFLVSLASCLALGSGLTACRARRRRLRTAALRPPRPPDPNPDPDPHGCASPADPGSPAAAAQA
Sequence of Plasmodium falciparum protein kinase 6 (PK6, PF3D7_1337100) (Q8IDW1 1-305): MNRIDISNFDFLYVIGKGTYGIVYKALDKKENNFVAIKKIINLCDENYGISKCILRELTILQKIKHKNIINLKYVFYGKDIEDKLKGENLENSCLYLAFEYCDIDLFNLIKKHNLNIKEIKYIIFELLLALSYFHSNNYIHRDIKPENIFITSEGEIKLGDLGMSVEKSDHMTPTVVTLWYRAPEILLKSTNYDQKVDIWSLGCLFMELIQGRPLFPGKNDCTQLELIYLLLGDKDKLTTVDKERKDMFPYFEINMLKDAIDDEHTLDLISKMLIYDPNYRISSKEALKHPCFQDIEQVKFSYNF
Sequence of Protein kinase 7 (PK7), Plasmodium falciparum 3D7 (PF3D7_0213400) (Q7YTF7 1-343): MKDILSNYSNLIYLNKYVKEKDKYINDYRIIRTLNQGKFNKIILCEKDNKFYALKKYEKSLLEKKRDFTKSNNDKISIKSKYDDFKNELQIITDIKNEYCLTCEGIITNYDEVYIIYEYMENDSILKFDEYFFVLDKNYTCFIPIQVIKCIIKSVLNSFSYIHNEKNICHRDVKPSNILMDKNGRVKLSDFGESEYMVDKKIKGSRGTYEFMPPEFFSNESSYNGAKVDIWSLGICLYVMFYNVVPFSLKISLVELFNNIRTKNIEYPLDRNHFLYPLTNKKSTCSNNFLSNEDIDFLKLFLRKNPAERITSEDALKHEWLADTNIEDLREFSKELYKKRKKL
Sequence of L-lactate dehydrogenase (Plasmodium falciparum (isolate CDC / Honduras)) (Q27743 whole entry, looked up): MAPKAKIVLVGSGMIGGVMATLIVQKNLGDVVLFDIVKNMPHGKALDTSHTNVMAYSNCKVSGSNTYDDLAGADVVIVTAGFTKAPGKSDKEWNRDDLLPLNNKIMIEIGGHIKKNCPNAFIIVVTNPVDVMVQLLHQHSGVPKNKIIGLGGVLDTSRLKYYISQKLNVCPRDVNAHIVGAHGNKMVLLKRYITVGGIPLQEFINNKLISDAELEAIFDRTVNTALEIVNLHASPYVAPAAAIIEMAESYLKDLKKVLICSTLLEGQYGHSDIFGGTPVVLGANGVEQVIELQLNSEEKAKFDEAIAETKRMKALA

For orientation: inhibition means the relative decrease from the control value, in per cent. Take `NC(=O)c1ccccc1Nc1nc(Nc2cccc(N3CCN(CCO)CC3)c2)ncc1Cl`: the growth inhibition is 98% (active) in test [1] and 95% (active) in test [4]. Moreover, the inhibition in test [2] was 93% (active); in test [3] it was 1%. For the same compound, the result in test [5] and in test [6] was inactive.

As to `OC1CCC(Nc2ccc3ncc(-c4ccc(Cl)cc4)n3n2)CC1` (configuration not stated), the growth inhibition in test [1] is 98% (active); in test [4] it was 97% (active). Also, the results for the inhibition in test [2] and in [3] were 57% (active) and 0%, respectively. The outcome in test [7] and in test [6] was inactive.

As to `CCn1c(-c2nonc2N)nc2c(-c3ccccc3)ncc(OCCCNCCCN3CCOCC3)c21`, the growth inhibition in test [1] is 91% (active); in [4], 100% (active). Further, the inhibition in [2] was 28%; in test [3], -7%. In addition, the outcome in test [7] and in [5] was inactive.

Regarding `CCn1c(-c2nonc2N)nc2c(-c3cccc(NC(=O)Nc4ccc(C#N)cc4)c3)ncc(OCCCN)c21`, the growth inhibition in [1] is 80% (active); in test [4] it was 85% (active). Besides, the inhibition is 1% in test [2] and 0% in [3]. Also, the outcome in [7] and in [5] was inactive.

Consider `CS(=O)(=O)Cc1ccc(Nc2nccc(N3CCCc4cc(NC(=O)Nc5cccc(C(F)(F)F)c5)ccc43)n2)cc1`, for which the growth inhibition in [1] is 99% (active); in [4], 102% (active). Besides, the inhibition is 46% in [2] and -4% in [3]. The outcome in test [5] and in test [6] was inactive.

As for `CN1CCN(c2ccc(Nc3nccc(-c4c(-c5cccc(NC(=O)c6c(F)cccc6F)c5)nn5ccccc45)n3)cc2)CC1`, the growth inhibition in [1] and in test [4] was 98% (active) each time. In addition, the inhibition is 86% (active) in test [2] and -3% in test [3]. For the same compound, the result in [7] and in test [5] was inactive.

`COc1ccc(Nc2ncc(OC)c(Nc3ccccc3C(N)=O)n2)cc1N1CCN(C)CC1`: the growth inhibition is 96% (active) in [1] and 100% (active) in test [4]. The values for the inhibition in test [2] and in test [3] were 63% (active) and 0%, respectively. Further, the result in test [5] and in test [6] was inactive.

For `CCn1c(-c2nonc2N)nc2c(-c3cccc(Cl)c3)ncc(OCCCNCCc3cnc[nH]3)c21`, the growth inhibition was 98% (active) in [1] and 101% (active) in test [4]. The inhibition in test [2] is 16%; in test [3], -3%. The result in test [7] and in test [5] was inactive.

`NCCCNc1nc(Nc2cccc(C(N)=O)c2)c2c(=O)[nH]ccc2n1`: the growth inhibition is 49% in test [1] and 99% (active) in [4]. In addition, the inhibition was 9% in [2] and -3% in test [3]. The result in test [7] and in test [5] was inactive.

Take `CC(C)(CN)c1cc(-c2ccc(Cl)c(O)c2)c(-c2ccncc2)o1`: the growth inhibition is 97% (active) in test [1] and 92% (active) in [4]. Also, the inhibition in test [2] was 44%; in [3], 7%. Also, the result in test [7] and in [5] was inactive.

With `NS(=O)(=O)c1cccc(Nc2nccc(-c3c(-c4cccc(NC(=O)c5c(F)cccc5F)c4)nn4ccccc34)n2)c1`, the growth inhibition was 97% (active) in test [1] and 98% (active) in [4]. Further, the values for the inhibition in test [2] and in [3] were 81% (active) and 2%, respectively. The outcome in test [7] and in test [5] was inactive.

In the case of `CN1CCN(c2ccc(Nc3ncc(C#N)c(Nc4ccccc4C(N)=O)n3)cc2)CC1`, the growth inhibition in [1] is 93% (active); in test [4] it was 92% (active). Further, the values for the inhibition in test [2] and in [3] were 43% and -1%, respectively. Also, the result in test [5] was inactive.

With `CN1CCN(CC(=O)Nc2ccccc2Oc2ccccc2)CC1`, the log fold change Tl+ flux is 0.0235 in the test with F380Y; 0.0196 in the test with F380Y/beta1; 0.0764 with F380Y/beta2Delta; 0.0239 in the test on F380Y/beta4; 0.0414 in [8]; -2.9e-05 in the test on R275C. The log fold change Tl+ flux with R275C/beta1 is 0.00212; with R275C/beta2Delta, 0.00784; in the test on R275C/beta4, 0.00808; in the test with R275C/Slo1WT/beta2 it was 0.0378.

As to `CC(c1cccc(Nc2nccc(-c3c(-c4cccc(NC(=O)c5c(F)cccc5F)c4)nn4ncccc34)n2)c1)S(C)(=O)=O` (configuration not stated), the growth inhibition in test [1] and in test [4] was 98% (active) each time. In addition, the inhibition in test [2] was 79% (active); in test [3], 4%. Also, the outcome in test [5] was inactive.

Turning to `O=c1[nH]nc(N2CCSCC2)[nH]1`, the log fold change Tl+ flux is 0.00841 in the test with F380Y; 0.0329 in the test with F380Y/beta1; -0.0177 in the test with F380Y/beta2Delta; 0.0123 with F380Y/beta4; -0.0239 in test [8]; 0.0133 with R275C. The log fold change Tl+ flux is 0.000508 in the test with R275C/beta1, -0.00725 in the test on R275C/beta2Delta, 0.0241 in the test on R275C/beta4 and 0.014 with R275C/Slo1WT/beta2.

Consider `Clc1cc(Cl)cc(Nc2ncnc(-n3cccc3)n2)c1`, for which the log fold change Tl+ flux is 0.0686 in the test on F380Y; 0.0545 in the test on F380Y/beta1; 0.0354 in the test with F380Y/beta2Delta; 0.0368 in the test with F380Y/beta4; 0.0181 in [8]; 0.00673 with R275C. The log fold change Tl+ flux in the test with R275C/beta1 was 0.00955; in the test with R275C/beta2Delta, 0.0395; in the test on R275C/beta4 it was -0.0107; with R275C/Slo1WT/beta2, -0.0692.

For the compound `CNC(=O)c1ccccc1Nc1nc(Nc2ccc(N3CCOCC3)cc2)ncc1Cl`, the growth inhibition in test [1] and in test [4] was 97% (active) throughout. In addition, the inhibition in test [2] is 75% (active); in [3], -3%. In addition, the outcome in test [5] and in test [6] was inactive.

Regarding `CCOC(=O)c1ccc(N2CCOCC2)c(N=Cc2cc(Cl)cc(Cl)c2O)c1`, the log fold change Tl+ flux with F380Y was 0.0511; in the test on F380Y/beta1 it was 0.162 (active); with F380Y/beta2Delta, 0.0876; in the test on F380Y/beta4, 0.0975 (active); in test [8], 0.0345; with R275C, -0.00571. Further, the log fold change Tl+ flux with R275C/beta1 was 0.163 (active); with R275C/beta2Delta, 0.0906 (active); in the test with R275C/beta4, 0.128 (active); in the test with R275C/Slo1WT/beta2, 0.0153.

For the compound `CCOC(=O)c1nn(-c2ccc(C(C)(C)C)cc2)c(=O)c(C#N)c1C`, the log fold change Tl+ flux is -0.364 (active) in the test on F380Y; -0.189 (active) in the test on F380Y/beta1; -0.281 (active) in the test with F380Y/beta2Delta; -0.097 (active) in the test with F380Y/beta4; -0.15 (active) in test [8]; -0.52 (active) in the test on R275C. For the same compound, the log fold change Tl+ flux with R275C/beta1 is -0.383 (active); in the test on R275C/beta2Delta, -0.219 (active); in the test on R275C/beta4, -0.26 (active); in the test on R275C/Slo1WT/beta2, -0.0278.

For `O=C(CNc1cc(C(F)(F)F)cc(C(F)(F)F)c1)c1ccc(Cl)cc1`, the log fold change Tl+ flux with F380Y was -0.0386; with F380Y/beta1 it was 0.0507; in the test on F380Y/beta2Delta, -0.00515; with F380Y/beta4, -0.0229; in test [8], -0.0851; in the test with R275C, 0.0058. Moreover, the log fold change Tl+ flux with R275C/beta1 was 0.0119; in the test on R275C/beta2Delta it was 0.000503; in the test on R275C/beta4, 0.0102; in the test with R275C/Slo1WT/beta2 it was 0.0351.

Values taken from PubChem BioAssay.
